Screening results as filed in PubChem BioAssay.
The full list was thinned out, with hits kept by preference.
PRC2 inh = blocks human EZH2/PRC2 H3K27 methylation; Q15910; DELFIA TRF, 1 h; inhibition, % at 12.5 µM; actives 0.35% (n = 57,000); AID 651548;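 active = mean inhibition of replicates at least 50% and every single replicate also reaching 50%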;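 also: dimethyl H3K27 on biotinylated H3 21-44 peptide detected by antibody; plate controls were median neutral control wells for no effect and median positive control wells for full effect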
Target sequence (Q15910 whole entry, looked up): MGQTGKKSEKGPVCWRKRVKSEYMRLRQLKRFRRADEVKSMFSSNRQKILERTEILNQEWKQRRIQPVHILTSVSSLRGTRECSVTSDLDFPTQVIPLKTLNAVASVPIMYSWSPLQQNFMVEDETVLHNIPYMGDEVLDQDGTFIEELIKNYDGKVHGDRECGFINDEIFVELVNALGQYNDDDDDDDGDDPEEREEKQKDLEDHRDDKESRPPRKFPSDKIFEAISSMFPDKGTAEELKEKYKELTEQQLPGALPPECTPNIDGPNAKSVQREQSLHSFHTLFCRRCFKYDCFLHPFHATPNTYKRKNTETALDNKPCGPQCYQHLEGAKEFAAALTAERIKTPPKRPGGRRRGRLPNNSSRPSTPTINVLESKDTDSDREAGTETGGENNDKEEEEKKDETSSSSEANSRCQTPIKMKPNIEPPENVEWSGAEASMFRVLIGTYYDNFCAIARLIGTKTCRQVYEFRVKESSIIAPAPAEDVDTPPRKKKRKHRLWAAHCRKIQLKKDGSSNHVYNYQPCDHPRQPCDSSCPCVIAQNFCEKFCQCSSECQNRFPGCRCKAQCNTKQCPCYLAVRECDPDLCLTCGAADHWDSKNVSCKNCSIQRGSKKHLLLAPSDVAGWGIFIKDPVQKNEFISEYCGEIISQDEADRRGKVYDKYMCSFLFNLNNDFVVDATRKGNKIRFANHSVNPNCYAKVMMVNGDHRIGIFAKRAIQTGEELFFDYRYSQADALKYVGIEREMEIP
* = called active by the depositor.

SMILES | PRC2 inh
CS(=O)(=O)N(CC(=O)Nc1ccc(Br)cc1)c1cc(Cl)cc(Cl)c1 | 11
Cc1ccc(C)c(OCCCCSc2ncccn2)c1Cl | 56*
O=c1c(O[C@@H]2O[C@H](CO)[C@@H](O)[C@H](O)[C@H]2O)c(-c2ccc(O)cc2)oc2cc(O)cc(O)c12 | -5
O=C1O[C@@H](c2ccccc2)[C@@H](c2ccccc2)N2[C@@H](c3ccccc3OCCO)[C@]3(C(=O)Nc4ccc(C#CC5(O)CCCCCC5)cc43)[C@@H](C(=O)O)[C@H]12 | 73*
Cc1cc(C)c2oc(-c3ccc(NC(=O)COc4ccc([N+](=O)[O-])cc4)cc3)nc2c1 | -14
O=C(COc1ccccc1)Nc1ccc2oc(-c3ccc(Cl)cc3)nc2c1 | -12
COC(=O)CCCCCCC(=O)N/N=C/c1ccc(OC)cc1OC | 8
COc1ccc(-c2cc(C(F)(F)F)nc(SCC(=O)N(C)c3ccccc3)n2)cc1OC | 14
N#Cc1c(-c2ccccc2)nc(SCC(=O)N(c2ccccc2)c2ccccc2)[nH]c1=O | 52*
CC(NC(=O)c1ccccc1)c1nc2ccccc2n1Cc1ccc(Cl)cc1Cl (centres undefined) | 0
C=C1C(=O)O[C@@H]2C3=C(C)CC[C@]34O[C@@H](C[C@@H]4C)[C@H]12 | 2
C[C@@H]1O[C@@H](O[C@@H]2[C@@H](O)[C@H](Oc3c(-c4ccc(O)cc4)oc4cc(O)cc(O)c4c3=O)O[C@H](CO)[C@H]2O)[C@H](O)[C@H](O)[C@H]1O | 59*
CCCCCCCNS(=O)(=O)c1cccc2c(Cl)cccc12 | 41
CC1(C)CC[C@]2(C(=O)O)CC[C@]3(C)C(=CCC4[C@@]5(C)C[C@@H](O)[C@H](O)C(CO)(CO)C5CC[C@]43C)C2[C@@H]1O (some centres undefined) | 44
O=C(CNS(=O)(=O)c1ccccc1)Nc1ccc(Cl)c(C(F)(F)F)c1 | 0
COc1ccccc1NC(=O)C(Cc1ccccc1)N1C(=O)C2C3c4ccccc4C(c4ccccc43)C2C1=O (centres undefined) | -2
O=c1cc(-c2ccc(O)cc2)oc2c(C3OCC(O)C(O)C3O)c(O)c(C3OC(CO)C(O)C(O)C3O)c(O)c12 (centres undefined) | 58*
CC(Sc1nc(-c2ccccc2)c(C#N)c(=O)[nH]1)C(=O)Nc1cccc(Cl)c1 (centres undefined) | 63*
C[C@@H]1O[C@@H](O[C@@H]2[C@@H](O)[C@H](OCCc3ccc(O)c(O)c3)O[C@H](CO[C@@H]3OC[C@](O)(CO)[C@H]3O)[C@H]2OC(=O)/C=C/c2ccc(O)c(O)c2)[C@H](O[C@@H]2OC[C@H](O)[C@H](O)[C@H]2O)[C@H](O)[C@H]1O | 68*
CC1OC(Oc2cc(O)c3c(=O)c(OC4OC(CO)C(O)C(O)C4OC4OC(C)C(O)C(O)C4O)c(-c4ccc(O)cc4)oc3c2)C(O)C(O)C1O (centres undefined) | -12
Cc1ccc(S(=O)(=O)NC(=O)COc2cccc3ccccc23)c(C)c1 | 25
COC(=O)C1=COC(O[C@@H]2O[C@H](CO)[C@@H](O)[C@H](O)[C@H]2O)[C@@H]2[C@@](C)(O)[C@@H](OC(=O)/C=C\c3ccccc3)C[C@]12O (some centres undefined) | 22
C[C@H](CO)N1C[C@H](C)[C@@H](CN(C)Cc2ccccc2)Oc2cc(/C=C/c3ccccc3)ccc2S1(=O)=O | -1
C[C@H](CO)N1C[C@H](C)[C@@H](CN(C)Cc2cccc(C(=O)O)c2)Oc2cc(Br)ccc2S1(=O)=O | 13
COC(=O)C1C(=O)c2c([nH]c(C(=O)OC(C)C)c2C)CC1C (centres undefined) | -10
SMILES | PRC2 inh
O=C(CSc1nc(-c2ccccc2)cc(=O)[nH]1)Nc1cc(C(F)(F)F)ccc1Cl | 64*
CC(=O)OC1=C(C(=O)c2ccccc2)N(C)S(=O)(=O)c2ccccc21 | -11
O=C(CSc1ncc(-c2ccccc2)nn1)Nc1ccc(I)cc1 | 26
CCOC(=O)c1c(NC(=O)Cn2cnc3ccccc3c2=O)sc2c1CCCC2 | 9
C[C@H]1CN([C@@H](C)CO)S(=O)(=O)c2ccc(C3=CCCC3)cc2O[C@@H]1CN(C)C(=O)CC1CC1 | 9
C[C@H](CO)N1C[C@H](C)[C@@H](CN(C)Cc2ccccc2)Oc2ccc(NS(=O)(=O)c3cccs3)cc2C1=O | 8
C/C=C/[C@@H](CCn1cc(CCO)nn1)[Si](C)(C)c1ccc(OC)cc1 | 13
COc1ccc(-c2coc3c(OC)c(OC)cc(OC)c3c2=O)cc1 | 7
CCOC(=O)c1sc2ncn(CC(=O)Nc3cccc(Br)c3)c(=O)c2c1C | -18
Cc1oc(-c2ccc(Cl)cc2)cc1COC(=O)Nc1ccccc1 | 42
C[C@H]1CN([C@@H](C)CO)S(=O)(=O)c2ccc(/C=C/c3ccccc3)cc2O[C@@H]1CN(C)Cc1ccc(C(=O)O)cc1 | 53*
O=C(CSCc1ccccc1Br)Nc1cccnc1 | -21
COC(=O)c1cccc(NC(=O)CN(c2ccc(F)cc2)S(C)(=O)=O)c1C | -14
C[C@@H]1O[C@@H](O[C@@H]2[C@@H](O)[C@H](Oc3cc(O)c4c(c3)OC(c3ccc(O)cc3)CC4=O)O[C@H](COC3OCC(O)C(O)C3O)[C@H]2O)[C@H](O)[C@H](O)[C@H]1O (some centres undefined) | -14
C[C@@H]1CN([C@@H](C)CO)S(=O)(=O)c2ccc(C3=CCCCC3)cc2O[C@H]1CN(C)Cc1cccc(C(=O)O)c1 | 56*
CC(=O)c1cccc(NC(=O)Nc2nn(Cc3c(F)cccc3Cl)cc2Br)c1 | 9
CC1CC[C@]2(C(=O)OC3OC(COC4OC(CO)C(O)C(O)C4O)C(O)C(O)C3O)CC[C@]3(C(=O)O)C(=CCC4[C@@]5(C)CC[C@H](OC6OC(C)C(O)C(O)C6O)C(C)(C)C5CC[C@]43C)C2C1C (some centres undefined) | 71*
CS(=O)(=O)N(CC(=O)Nc1cccc(C(F)(F)F)c1)Cc1ccccc1 | -1
Cc1ccc(CN2C(=O)C(O)(CC(=O)c3c(C)coc3C)c3cc(Cl)ccc32)cc1 (centres undefined) | 17
Cc1nn(CC(=O)Nc2cc(Cl)cc(Cl)c2)c(C)c1[N+](=O)[O-] | -2
Fc1ccccc1CSc1nnc(-c2cnccn2)n1Cc1ccco1 | 2
Cc1cc2c(cc1O[C@@H]1O[C@H](CO[C@@H]3OC[C@@H](O)[C@H](O)[C@H]3O)[C@@H](O)[C@H](O)[C@H]1O)C(=O)c1ccccc1C2=O | -6
COc1cc(Br)cc(/C=N/NC(=O)c2ccccc2O)c1O | 5
O=[N+]([O-])c1ccc(NCCNS(=O)(=O)c2ccc(Br)cc2)cc1 | -6
Oc1ccc(CCCCC(CCc2ccc(O)cc2)O[C@@H]2OC[C@@H](O)[C@H](O)[C@H]2O)cc1 (some centres undefined) | 11
SMILES | PRC2 inh
Cc1c(Br)c([N+](=O)[O-])nn1CC(=O)Nc1cccnc1 | -4
C[C@@H]1CN([C@@H](C)CO)S(=O)(=O)c2ccc(C3=CCCCC3)cc2O[C@@H]1CN(C)Cc1ccccc1 | 27
CC(=O)Nc1ccc(C(=O)CSc2nnc(-c3cccc(Br)c3)o2)cc1 | 13
OC[C@H]1O[C@@H](OC(CCCCc2ccc(O)cc2)CCc2ccc(O)cc2)[C@H](O)[C@@H](O)[C@@H]1O (some centres undefined) | 73*
CCN(CC)C(=O)c1cc(-c2ccc(Cl)c(Cl)c2)on1 | 28
C[C@@H]1CN([C@H](C)CO)S(=O)(=O)c2ccc(Br)cc2O[C@H]1CN(C)Cc1cccc(C(=O)O)c1 | 1
Cc1ccc(NCc2ccc(C(=O)Nc3ccccc3[N+](=O)[O-])cc2)cc1C | 2
COc1ccc(C2CC(=O)c3c(O)cc(O[C@@H]4O[C@H](CO[C@@H]5O[C@@H](C)[C@H](O)[C@@H](O)[C@H]5O)[C@@H](O)[C@H](O)[C@H]4O)cc3O2)cc1 (some centres undefined) | 21
COc1ccc(-c2nc(SCC(=O)Nc3cccc(F)c3)n[nH]2)cc1 | 7
